Screening data deposited in PubChem BioAssay by several laboratories.
Most compounds without a hit are left out; they make up all but 5.9% or so of the library.
NR0B1 inh: DAX1 (NR0B1) inhibitors, primary screen, cell-based, HEK293, Gal4-DAX1, luciferase luminescence. Nuclear receptor subfamily 0 group B member 1 (Homo sapiens), P51843. HEK293 Gal4-DAX1 luciferase reporter. inhibition, % at 6.75 µM. 340,000 tested, 0.99% active. AID 504766, 2011;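 active = inhibition above the mean over all tested compounds plus 3 SD, cut at about 4.2% in these data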;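 also: 0% = DAX1-transfected cells with DMSO and 100% = empty-vector control cells with DMSO; inhibition shows as a rise in luminescence from relieved DAX1 repression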
HSF1 activator: HSF-1 activators, primary screen, NIH3T3-HGL cells, MG132 stress, luminescence, single point; 300,000 tested, 1.7% active; NIH3T3-HGL HSF-1 luciferase reporter, 8 h; 100% = twice DMSO control signal; activation, % at 9 µM;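 active = mean replicate activation of at least 50% with a set share of replicates each reaching 50%; inconclusive = only one of those two conditions met; inactive = mean below 50% and too few replicates reaching it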;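 also: 0% = median of the neutral control wells and 100% = twice that signal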
HSF1 inh: HSF1 inhibitors in luciferase reporter cells, primary screen, cell-based, NIH3T3, luminescence; activity change, negative = inhibition, % at 7.5 µM (by protocol); NIH3T3-HGL HSE-luciferase, MG132-induced, luminescence 8 h; active compounds read low; 300,000 tested, 0.77% active;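 active = more than half of replicate wells show activity change below -50%, luminescence cut by over half; inconclusive = some wells, but at most half, below -50%; inactive = no replicate well below -50%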;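 also: luciferase reports HSF-1 transcriptional activity via heat shock element; 0% = median of DMSO wells and -100% = zero luminescence signal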
FXN GAA850 act: FXN promoter activators, primary screen, cell-based, luciferase luminescence, HEK293 lucGAA850. HEK293 lucGAA850 FXN promoter luciferase reporter, 24 h; percent of 10 µM SAHA response. 360,000 tested, 0.56% active. activation, % at 6 µM. AID 540364, 2011;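 active = activation above the average of all compounds screened plus 3 SD, cutoff fixed separately per campaign, cut at about 7.5% in these data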;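 also: 0% = DMSO wells and 100% = 10 µM SAHA wells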
HSP90 refold inh: HSP90 inhibitors, primary screen, cell lysate, luminescence. Heat shock protein HSP 90 (rabbit reticulocyte lysate; luciferase refolding). Rabbit reticulocyte lysate, luciferase refolding luminescence, 3 h. inhibition, % at 5.6 µM. 290,000 tested, 0.91% active. AID 1789, 2009;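 active = inhibition above the screen-wide mean plus 3 SD, computed separately per campaign, cut at about 16% in these data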;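 also: 0% = DMSO wells and 100% = 60 µM geldanamycin wells; inhibitors lower the luminescence because luciferase stays unfolded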
AHR act: AHR activators, primary screen, cell-based, luminescence, luciferase reporter, human. AHR-responsive luciferase reporter cells. activation, % at 5 µM. 320,000 tested, 2.5% active. AID 2796, 2010; in the data active = activation above about 47%;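 also: 0% = vehicle wells and 100% = reference agonist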
Target sequence (P35869 whole entry, looked up): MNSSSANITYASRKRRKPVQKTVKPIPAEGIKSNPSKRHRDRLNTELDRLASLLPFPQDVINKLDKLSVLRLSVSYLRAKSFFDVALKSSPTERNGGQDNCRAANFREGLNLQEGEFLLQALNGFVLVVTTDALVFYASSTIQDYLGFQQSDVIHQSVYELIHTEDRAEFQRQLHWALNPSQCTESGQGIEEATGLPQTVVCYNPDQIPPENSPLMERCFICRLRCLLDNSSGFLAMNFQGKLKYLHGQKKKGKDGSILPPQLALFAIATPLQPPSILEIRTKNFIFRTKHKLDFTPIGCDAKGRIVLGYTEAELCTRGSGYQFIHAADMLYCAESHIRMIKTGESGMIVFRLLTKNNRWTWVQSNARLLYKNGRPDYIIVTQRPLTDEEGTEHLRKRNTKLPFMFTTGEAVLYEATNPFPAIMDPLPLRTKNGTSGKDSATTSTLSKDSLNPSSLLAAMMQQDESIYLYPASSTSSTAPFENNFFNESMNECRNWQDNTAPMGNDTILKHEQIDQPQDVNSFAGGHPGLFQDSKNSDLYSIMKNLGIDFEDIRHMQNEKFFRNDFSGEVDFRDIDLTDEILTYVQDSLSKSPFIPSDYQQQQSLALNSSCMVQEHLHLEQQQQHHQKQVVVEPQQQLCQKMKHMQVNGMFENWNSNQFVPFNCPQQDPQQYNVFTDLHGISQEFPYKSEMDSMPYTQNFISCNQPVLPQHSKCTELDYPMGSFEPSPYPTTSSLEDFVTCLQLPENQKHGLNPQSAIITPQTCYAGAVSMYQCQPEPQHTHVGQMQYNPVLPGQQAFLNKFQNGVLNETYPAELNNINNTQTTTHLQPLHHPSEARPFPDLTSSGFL
AHR act confirm: AHR activators, confirmation, cell-based, luminescence, luciferase reporter, human; shares compounds with AHR act; human cells, AHR-responsive luciferase reporter; activation, % at 9 µM; 2,300 tested, 87% active; AID 2845, 2010; in the data active = activation above about 49%;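 also: HepG2 hepatoma cells carrying a DRE-driven firefly luciferase reporter; 0% = vehicle wells and 100% = reference agonist wells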
PXR counter: human PXR activators, counter-screen for AHR activator project, cell-based, luciferase luminescence | shares compounds with AHR act | 2,300 tested, 88% active | AID 434939, 2010 | cell-based PXR reporter | activation, % at 11.6 µM; in the data active = activation above about 11%;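 also: human hepatoma DPX-2 cells expressing full-length human PXR; 0% = DMSO and 100% = reference agonist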
* = called active by the depositor.

Results for Cc1cc(C)nc(SCc2nc(N)nc(-c3ccccc3O)n2)n1 ?
NR0B1 inh: -1; HSF1 activator: -1; HSF1 inh: 8; FXN GAA850 act: 4; HSP90 refold inh: 4; AHR act: 84*; AHR act confirm: 91*; PXR counter: 38*

What do the screens show for `Cc1cccc(/C=N/NC(=O)c2cccc(NC(=O)c3ccccc3)c2)n1`?
NR0B1 inh: -1; HSF1 activator: -3; HSF1 inh: 4; FXN GAA850 act: 1; HSP90 refold inh: -2; AHR act: 106*; AHR act confirm: 102*; PXR counter: 28*

Results for N#Cc1c(-c2cccs2)cc(-c2ccccn2)nc1N ?
NR0B1 inh: -1; HSF1 activator: -11; HSF1 inh: -4; FXN GAA850 act: 2; HSP90 refold inh: 0; AHR act: 80*; AHR act confirm: 98*; PXR counter: 23*

Results for Fc1ccccc1-c1ccc(/C=N/Nc2nc3ccccc3[nH]2)o1 ?
NR0B1 inh: 1; HSF1 activator: 384*; HSF1 inh: 379; FXN GAA850 act: 7; HSP90 refold inh: -2; AHR act: 84*; AHR act confirm: 78*; PXR counter: 11*

Results for O=C(OCC(=O)N1CCCCC1)c1ccc2ccccc2n1 ?
NR0B1 inh: 0; FXN GAA850 act: 0; AHR act: 7

Results for CC(=O)Nc1ccc(NC(=O)/C=C/c2ccc3c(c2)OCO3)cc1 ?
NR0B1 inh: 1; HSF1 activator: 16; HSF1 inh: 7; FXN GAA850 act: 2; HSP90 refold inh: -2; AHR act: 1

Results for CC(=O)Nc1ccc(NC(=O)CNC(=O)COc2ccccc2)cc1 ?
NR0B1 inh: 2; HSF1 activator: 0; HSF1 inh: -3; FXN GAA850 act: 1; HSP90 refold inh: 1; AHR act: 0

How did Cc1cc(C)c(C#N)c(SCC(=O)c2ccccc2)n1 do in these assays?
NR0B1 inh: -1; HSF1 activator: 6; HSF1 inh: -9; FXN GAA850 act: 1; HSP90 refold inh: -1; AHR act: 148*; AHR act confirm: 153*; PXR counter: 29*

What do the screens show for `C[n+]1ccc(CC2C(=[N+]([O-])[O-])C=Nc3ncnn32)cc1` (stereo not given)?
NR0B1 inh: 2; FXN GAA850 act: 0; HSP90 refold inh: -6

Results for Cc1c(C)n(C(=O)CN2CCC(C)CC2)c2ccccc12 ?
NR0B1 inh: -1; HSF1 activator: 0; HSF1 inh: 8; FXN GAA850 act: 1; HSP90 refold inh: -4; AHR act: 83*; AHR act confirm: 53*; PXR counter: 15*

Results for O=C(Nc1nc2ccccc2s1)c1ccc(Cl)s1 ?
NR0B1 inh: 6.5*; HSF1 activator: 46; HSF1 inh: 32; FXN GAA850 act: 1; HSP90 refold inh: -2; AHR act: 82*; AHR act confirm: 50*; PXR counter: 12*

What do the screens show for `CCCN(C(=O)c1ccc2c(SCC(=O)O)c3c(nc2c1)CCC3)c1cccc(C)c1`?
NR0B1 inh: 0; HSF1 activator: 14; HSF1 inh: -2; FXN GAA850 act: 1; HSP90 refold inh: -1; AHR act: -2
